In the supplement of paper PMC10849652:
The full data set covers some 8,800 targets. This sample favours those with a hit. About 0.5% of all pairs of compound and target were hits.

How the values were obtained:
Experiment in all cases: log2 fold change, soluble protein after heating vs DMSO (PISA); higher = thermal stabilisation; K562 lysate, 10 uM; active = over 0.2 and 3.5 SD of the protein, either way, in both replicates (recomputed)
[1] = compound: C#Cc1cccc(Nc2ncnc3cc(OCCOC)c(OCCOC)cc23)c1 [erlotinib]
How it was run: (§1)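 To prepare the extract, K562 pellets were dounce-homogenised in PBS pH 7.4 with 1 mM MgCl2, giving crude material at 1 mg/mL protein. This was treated with 10 μM compound for 30 min, then heated in aliquots for 3 min over 48°C-58°C before pooling and addition of NP-40 to 0.5% at 4°C. Centrifugation at 21,000xg for 90 min left soluble protein in the supernatant, which TMTpro 16plex LC-MS/MS quantified with equalised channel sums. Results are log-two fold changes in thermal stability compared with solvent controls, from duplicates.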

[2] = compound: C/C(=N\NC(=O)C1=CC(=CC=C1)S(=O)(=O)N2CCOCC2)/C3=C(C=CC(=C3)Cl)O
How it was run: as §1

[3] = compound: C1=CC(=CC=C1C2=NC3=C(N2)C=C(C=C3)C(=O)N)OC4=CC=C(C=C4)Cl
How it was run: as §1

[4] = compound: C1=CC2=C(C=CC(=C2)/C=C\3/C(=O)NC(=NCC4=CC=CS4)S3)N=C1
How it was run: as §1

[5] = compound: C1=CC2=NC=CN=C2C=C1/C=C/3\C(=O)NC(=O)S3
How it was run: as §1

[6] = compound: C1=CC=C(C=C1)C2=NC(=C(N2)C3=CC=NC=C3)C4=CC(=C(C=C4)Cl)O
How it was run: as §1

[7] = compound: C1=CC=C2C(=C1)C3=NNC4=CC=CC(=C43)C2=O
How it was run: as §1

[8] = compound: C1CCN(C1)C(=O)NC2=CC=CC(=C2)NC3=NC=C(C(=N3)NCCC4=CN=CN4)Br
How it was run: as §1

[9] = compound: C1CN(CCC1(CC2=CC=C(C=C2)Cl)N)C3=NC=NC4=C3C=CN4
How it was run: as §1

[10] = compound: C1COCCN1CCN2C3=CC=CC=C3N=C2NC(=O)C4=CC(=CC=C4)[N+](=O)[O-] [IRAK-1-4 Inhibitor I]
How it was run: as §1

[11] = compound: C=CC(=O)N1CCC[C@@H](n2nc(-c3ccc(Oc4ccccc4)cc3)c3c(N)ncnc32)C1 [ibrutinib]
How it was run: as §1

[12] = compound: CC(=O)c1cnc2ccc(-c3cc(Cl)c(O)c(Cl)c3)nc2c1N[C@H]1CC[C@H](CN(C)C)CC1
How it was run: as §1

[13] = compound: CC(C)(C)Cn1c(N)nc2ccc(-c3[nH]c(C(C)(C)C)nc3-c3ccc(F)cc3)nc21 [ralimetinib]
How it was run: as §1

[14] = compound: CC(C)(O)CC(=O)NCCn1ccc2ncnc(Nc3ccc(Oc4cccc(C(F)(F)F)c4)c(Cl)c3)c21
How it was run: as §1

[15] = compound: CC(C)C1=C2N=C(C=C(N2N=C1)NCC3=CC=CC=C3)NCCCCCCN
How it was run: as §1

[16] = compound: CC1=C(C(CC(=O)N1)C2=CC=C(C=C2)C(F)(F)F)C(=O)NC3=C(C=C4C(=C3)C=NN4)F
How it was run: as §1

[17] = compound: CC1=C(C2=C(C=C1)C(=O)C3=CC=CC=C3N2CCCN)C
How it was run: as §1

[18] = compound: CC1=C(C=C(C=C1)NC(=O)C2=CC(=CC=C2)C(C)(C)C#N)NC3=CC4=C(C=C3)N=CN(C4=O)C
How it was run: as §1

[19] = compound: CC1=C(C=C(C=C1)NC(=O)C2=CC(=CC=C2)N(C)C)NC(=O)C3=CC=C(C=C3)O
How it was run: as §1

[20] = compound: CC1=CC=C(C=C1)SC2=C3C=C(SC3=CN=C2)C(=O)N
How it was run: as §1

Measured: log2 fold change

GNB1 (UniProt P62873)
UniProt P62873, sequence (P62873 whole entry, looked up): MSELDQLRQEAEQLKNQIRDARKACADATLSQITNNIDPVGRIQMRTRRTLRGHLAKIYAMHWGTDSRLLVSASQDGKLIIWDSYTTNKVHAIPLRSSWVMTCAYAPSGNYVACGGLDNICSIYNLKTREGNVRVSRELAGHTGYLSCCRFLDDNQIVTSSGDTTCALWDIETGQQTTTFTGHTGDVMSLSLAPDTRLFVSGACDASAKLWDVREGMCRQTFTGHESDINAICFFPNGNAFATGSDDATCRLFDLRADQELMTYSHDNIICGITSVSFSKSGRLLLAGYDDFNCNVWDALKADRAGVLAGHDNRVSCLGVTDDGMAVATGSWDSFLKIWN
inactive: [1] 0.053 | [2] 0.018 | [3] 0.082 | [4] -0.019 | [5] -0.015 | [6] -0.022 | [7] 0.023 | [8] -0.017 | [9] -0.031 | [10] 0.012 | [11] 0.018 | [12] -0.018 | [13] -0.036 | [14] 0.057 | [15] 0.003 | [16] -0.052 | [17] 0.076 | [18] 0.145 | [19] -0.076 | [20] -0.011

GLB1 (UniProt P16278)
inactive: [1] 0.004 | [2] -0.027 | [3] 0.004 | [4] 0.039 | [5] -0.011 | [6] 0.016 | [7] -0.086 | [8] -0.003 | [9] 0.031 | [10] 0.016 | [11] 0.002 | [12] -0.008 | [13] -0.005 | [14] -0.03 | [15] 0.003 | [16] -0.009 | [17] -0.001 | [18] -0.011 | [19] 0.025 | [20] 0.015

GTF2H1 (UniProt P32780)
UniProt P32780, sequence (P32780 whole entry, looked up): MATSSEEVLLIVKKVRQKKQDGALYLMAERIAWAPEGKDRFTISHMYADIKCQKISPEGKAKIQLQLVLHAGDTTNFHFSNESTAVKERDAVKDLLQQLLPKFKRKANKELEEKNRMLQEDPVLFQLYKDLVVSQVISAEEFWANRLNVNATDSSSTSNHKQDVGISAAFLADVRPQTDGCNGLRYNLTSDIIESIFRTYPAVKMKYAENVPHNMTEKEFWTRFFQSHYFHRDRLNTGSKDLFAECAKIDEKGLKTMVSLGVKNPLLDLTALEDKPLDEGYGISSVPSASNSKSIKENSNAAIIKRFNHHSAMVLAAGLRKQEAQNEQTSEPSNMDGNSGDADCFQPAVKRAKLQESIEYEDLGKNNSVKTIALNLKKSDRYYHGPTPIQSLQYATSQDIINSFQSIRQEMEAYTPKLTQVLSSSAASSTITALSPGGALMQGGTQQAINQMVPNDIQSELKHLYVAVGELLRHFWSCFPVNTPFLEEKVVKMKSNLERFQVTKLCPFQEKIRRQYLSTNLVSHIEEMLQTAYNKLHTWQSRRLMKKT
inactive: [1] 0.044 | [2] 0.008 | [3] 0.012 | [4] -0.032 | [5] -0.011 | [6] 0.003 | [7] -0.013 | [8] 0.029 | [9] -0.005 | [10] -0.019 | [11] 0.023 | [12] 0.023 | [13] 0.026 | [14] 0.003 | [15] -0.005 | [16] 0.036 | [17] -0.022 | [18] 0.001 | [19] 0.054 | [20] 0.015

IL18R1 (UniProt Q13478)
UniProt Q13478, sequence (Q13478 whole entry, looked up): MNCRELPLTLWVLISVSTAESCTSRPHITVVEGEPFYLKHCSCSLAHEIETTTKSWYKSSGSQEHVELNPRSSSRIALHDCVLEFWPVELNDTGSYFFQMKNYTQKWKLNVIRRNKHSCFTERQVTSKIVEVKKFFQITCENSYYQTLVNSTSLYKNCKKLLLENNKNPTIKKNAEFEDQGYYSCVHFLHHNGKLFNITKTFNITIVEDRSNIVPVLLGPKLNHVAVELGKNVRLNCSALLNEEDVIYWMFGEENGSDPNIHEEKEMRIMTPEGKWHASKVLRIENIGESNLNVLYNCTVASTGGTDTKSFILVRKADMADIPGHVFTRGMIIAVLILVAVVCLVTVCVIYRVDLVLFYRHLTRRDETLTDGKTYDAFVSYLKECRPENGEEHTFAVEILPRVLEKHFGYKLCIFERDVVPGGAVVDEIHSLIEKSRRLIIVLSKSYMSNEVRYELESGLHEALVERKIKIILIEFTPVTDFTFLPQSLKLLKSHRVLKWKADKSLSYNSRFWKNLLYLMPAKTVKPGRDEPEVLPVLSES
inactive: [1] -0.029 | [2] -0.493 | [3] -0.136 | [4] 0.147 | [5] 0.041 | [6] 0.152 | [7] 0.079 | [8] -0.155 | [9] 0.058 | [10] -0.043 | [11] -0.177 | [12] 0.117 | [13] -0.261 | [14] -0.463 | [15] 0.053 | [16] -0.066 | [17] -0.031 | [18] 0.061 | [19] 0.15 | [20] 0.097

IRF2BP1 (UniProt Q8IU81)
inactive: [1] -0.024 | [2] -0.114 | [3] 0.022 | [4] -0.016 | [5] 0.021 | [6] -0.039 | [7] -0.021 | [8] -0.057 | [9] 0.006 | [10] -0.018 | [11] 0.003 | [12] 0.027 | [13] 0.008 | [14] 0.02 | [15] 0.006 | [16] -0.016 | [17] -0.027 | [18] 0.02 | [19] -0.001 | [20] -0.038

KARS1 (UniProt Q15046)
inactive: [1] -0.015 | [2] 0.002 | [3] -0.04 | [4] -0.016 | [5] -0.005 | [6] 0.004 | [7] -0.021 | [8] -0.006 | [9] -0.021 | [10] -0.017 | [11] 0.009 | [12] 0.012 | [13] 0.016 | [14] 0.018 | [15] 0.001 | [16] -0.011 | [17] 0.024 | [18] -0.014 | [19] 0.015 | [20] 0.029

HMGN5 (UniProt P82970)
inactive: [1] 0.013 | [2] -0.122 | [3] 0.052 | [4] 0.021 | [5] -0.002 | [6] -0.013 | [7] 0.024 | [8] 0.067 | [9] 0.024 | [10] 0.007 | [11] -0.035 | [12] -0.012 | [13] -0.064 | [14] -0.021 | [15] 0.006 | [16] -0.004 | [17] -0.035 | [18] -0.011 | [19] 0.036 | [20] -0.056

GLUL (UniProt P15104)
inactive: [1] -0.003 | [2] 0.032 | [3] -0.002 | [4] 0.029 | [5] -0.03 | [6] 0.005 | [7] 0.007 | [8] 0.013 | [9] 0.017 | [10] -0.017 | [11] 0.031 | [12] 0.004 | [13] 0.006 | [14] -0.002 | [15] -0.008 | [16] 0.026 | [17] 0.023 | [18] -0.117 | [19] -0.011 | [20] 0.031

HELQ (UniProt Q8TDG4)
UniProt Q8TDG4, sequence (Q8TDG4 whole entry, looked up): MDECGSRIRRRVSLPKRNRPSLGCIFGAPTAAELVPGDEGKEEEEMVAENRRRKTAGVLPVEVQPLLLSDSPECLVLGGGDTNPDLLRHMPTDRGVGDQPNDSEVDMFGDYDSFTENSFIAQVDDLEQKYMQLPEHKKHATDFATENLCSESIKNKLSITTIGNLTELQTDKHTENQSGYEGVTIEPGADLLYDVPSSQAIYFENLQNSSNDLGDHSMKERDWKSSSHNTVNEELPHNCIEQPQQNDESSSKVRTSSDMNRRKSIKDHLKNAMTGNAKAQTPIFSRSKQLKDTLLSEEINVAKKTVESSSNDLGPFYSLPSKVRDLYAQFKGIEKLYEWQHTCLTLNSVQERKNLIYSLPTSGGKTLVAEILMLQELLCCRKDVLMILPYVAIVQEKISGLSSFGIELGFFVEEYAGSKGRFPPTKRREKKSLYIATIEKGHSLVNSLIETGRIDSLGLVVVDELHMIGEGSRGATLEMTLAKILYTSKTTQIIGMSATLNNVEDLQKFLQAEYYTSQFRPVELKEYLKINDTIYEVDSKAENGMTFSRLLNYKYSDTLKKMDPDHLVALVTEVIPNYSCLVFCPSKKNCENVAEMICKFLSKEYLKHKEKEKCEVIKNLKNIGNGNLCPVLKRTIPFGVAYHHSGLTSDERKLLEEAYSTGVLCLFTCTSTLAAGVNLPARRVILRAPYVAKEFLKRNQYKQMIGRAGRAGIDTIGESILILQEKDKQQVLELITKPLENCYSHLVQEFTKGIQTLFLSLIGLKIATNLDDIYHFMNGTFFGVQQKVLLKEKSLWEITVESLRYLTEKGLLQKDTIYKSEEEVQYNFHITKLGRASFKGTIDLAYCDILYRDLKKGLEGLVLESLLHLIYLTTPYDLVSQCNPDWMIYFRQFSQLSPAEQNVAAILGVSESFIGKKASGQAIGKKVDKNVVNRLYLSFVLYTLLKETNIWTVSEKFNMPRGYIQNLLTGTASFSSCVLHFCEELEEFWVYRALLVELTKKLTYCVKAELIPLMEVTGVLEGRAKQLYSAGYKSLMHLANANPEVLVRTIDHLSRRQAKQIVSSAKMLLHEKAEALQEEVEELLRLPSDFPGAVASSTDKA
inactive: [1] -0.029 | [2] -0.023 | [3] 0.044 | [4] 0.07 | [5] 0.019 | [6] 0.004 | [7] 0.077 | [8] 0.056 | [9] 0.064 | [10] -0.033 | [11] 0.054 | [12] 0.072 | [13] -0.007 | [14] -0.017 | [15] -0.012 | [16] 0.203 | [17] 0.003 | [18] -0.036 | [19] 0.046 | [20] -0.002

HSD17B10 (UniProt Q99714)
inactive: [1] 0.018 | [2] -0.044 | [3] 0.035 | [4] -0.023 | [5] 0.01 | [6] 0.016 | [7] -0.054 | [8] -0.03 | [9] 0.054 | [10] 0.012 | [11] -0.012 | [12] -0.018 | [13] 0.004 | [14] -0.003 | [15] 0 | [16] -0.026 | [17] -0.031 | [18] -0.018 | [19] -0.007 | [20] -0.025

HECTD3 (UniProt Q5T447)
inactive: [1] 0.027 | [2] 0 | [3] -0.005 | [4] 0.008 | [5] 0.022 | [6] 0.018 | [7] -0.008 | [8] -0.028 | [9] -0.026 | [10] 0.008 | [11] 0.054 | [12] 0.019 | [13] 0.037 | [14] -0.027 | [15] -0.022 | [16] -0.043 | [17] 0.022 | [18] -0.014 | [19] 0.002 | [20] 0.011

HNRNPM (UniProt P52272)
UniProt P52272, sequence (P52272 whole entry, looked up): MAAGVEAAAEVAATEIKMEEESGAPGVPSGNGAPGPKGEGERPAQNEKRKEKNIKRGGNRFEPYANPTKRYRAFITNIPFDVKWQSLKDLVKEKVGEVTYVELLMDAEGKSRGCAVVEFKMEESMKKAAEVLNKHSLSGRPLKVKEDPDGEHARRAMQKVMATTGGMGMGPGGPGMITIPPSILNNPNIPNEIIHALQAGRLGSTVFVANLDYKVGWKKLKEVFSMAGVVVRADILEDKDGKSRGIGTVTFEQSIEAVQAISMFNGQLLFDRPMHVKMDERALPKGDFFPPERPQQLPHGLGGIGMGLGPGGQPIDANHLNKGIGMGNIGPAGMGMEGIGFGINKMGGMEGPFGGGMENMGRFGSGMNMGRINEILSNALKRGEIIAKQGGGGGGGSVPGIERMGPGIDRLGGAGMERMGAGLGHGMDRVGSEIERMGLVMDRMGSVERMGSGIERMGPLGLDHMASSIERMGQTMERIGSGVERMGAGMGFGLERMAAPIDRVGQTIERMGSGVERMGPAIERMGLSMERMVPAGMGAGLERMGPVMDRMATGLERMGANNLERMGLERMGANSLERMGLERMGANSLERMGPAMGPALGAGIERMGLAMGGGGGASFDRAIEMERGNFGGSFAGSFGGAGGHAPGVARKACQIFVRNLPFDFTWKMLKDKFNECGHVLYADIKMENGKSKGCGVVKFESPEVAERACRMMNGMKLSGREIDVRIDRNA
inactive: [1] -0.015 | [2] -0.046 | [3] 0.004 | [4] -0.022 | [5] 0.051 | [6] -0.036 | [7] -0.039 | [8] -0.022 | [9] -0.003 | [10] 0.005 | [11] -0.031 | [12] 0.024 | [13] 0.034 | [14] -0.048 | [15] 0.02 | [16] 0.051 | [17] 0.062 | [18] -0.183 | [19] 0.021 | [20] 0.007

IFITM3 (UniProt Q01628)
UniProt Q01628, sequence (Q01628 whole entry, looked up): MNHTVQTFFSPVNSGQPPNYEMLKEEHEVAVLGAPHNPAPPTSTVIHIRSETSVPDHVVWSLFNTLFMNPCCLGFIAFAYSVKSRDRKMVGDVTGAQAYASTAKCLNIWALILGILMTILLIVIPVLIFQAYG
inactive: [1] -0.136 | [2] -0.11 | [3] 0.062 | [4] 0.004 | [5] -0.094 | [6] -0.122 | [7] 0.084 | [8] -0.095 | [9] -0.069 | [10] -0.026 | [11] -0.07 | [12] -0.042 | [13] 0.179 | [14] 0.078 | [15] 0.003 | [16] -0.173 | [17] -0.117 | [18] -0.133 | [19] -0.026 | [20] 0.129

GTF2I (UniProt P78347)
UniProt P78347, sequence (P78347 whole entry, looked up): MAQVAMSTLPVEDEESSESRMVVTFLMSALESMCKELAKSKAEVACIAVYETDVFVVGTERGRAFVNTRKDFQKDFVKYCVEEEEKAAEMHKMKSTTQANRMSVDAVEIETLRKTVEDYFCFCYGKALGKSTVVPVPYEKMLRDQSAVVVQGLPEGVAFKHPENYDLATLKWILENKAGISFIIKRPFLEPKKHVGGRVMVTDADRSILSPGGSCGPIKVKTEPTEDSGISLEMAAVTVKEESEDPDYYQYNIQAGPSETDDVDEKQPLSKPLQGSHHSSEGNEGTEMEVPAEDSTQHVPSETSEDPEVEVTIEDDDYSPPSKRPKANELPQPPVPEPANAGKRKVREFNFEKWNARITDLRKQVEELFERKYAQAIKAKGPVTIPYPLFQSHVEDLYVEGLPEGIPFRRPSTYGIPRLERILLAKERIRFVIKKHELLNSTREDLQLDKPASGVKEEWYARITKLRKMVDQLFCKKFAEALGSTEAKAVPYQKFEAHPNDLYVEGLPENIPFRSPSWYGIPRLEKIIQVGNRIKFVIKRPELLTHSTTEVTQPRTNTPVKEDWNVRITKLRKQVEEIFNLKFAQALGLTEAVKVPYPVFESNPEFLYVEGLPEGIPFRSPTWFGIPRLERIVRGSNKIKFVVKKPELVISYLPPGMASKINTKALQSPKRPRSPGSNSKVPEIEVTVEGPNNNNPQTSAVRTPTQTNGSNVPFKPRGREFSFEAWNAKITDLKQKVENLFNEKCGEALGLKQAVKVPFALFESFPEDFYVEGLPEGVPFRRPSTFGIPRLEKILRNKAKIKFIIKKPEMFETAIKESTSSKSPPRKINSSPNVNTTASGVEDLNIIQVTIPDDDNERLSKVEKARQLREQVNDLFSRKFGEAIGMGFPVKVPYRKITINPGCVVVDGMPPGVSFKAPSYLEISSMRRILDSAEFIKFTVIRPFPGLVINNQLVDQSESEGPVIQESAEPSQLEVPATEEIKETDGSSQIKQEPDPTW
inactive: [1] -0.005 | [2] 0.016 | [3] -0.02 | [4] 0.018 | [5] 0.008 | [6] -0.003 | [7] -0.034 | [8] -0.002 | [9] -0.031 | [10] -0.007 | [11] -0.004 | [12] -0.002 | [13] 0.007 | [14] -0.004 | [15] 0.012 | [16] -0.007 | [17] 0.005 | [18] -0.027 | [19] 0.033 | [20] -0.001

GUSB (UniProt P08236)
UniProt P08236, sequence (P08236 whole entry, looked up): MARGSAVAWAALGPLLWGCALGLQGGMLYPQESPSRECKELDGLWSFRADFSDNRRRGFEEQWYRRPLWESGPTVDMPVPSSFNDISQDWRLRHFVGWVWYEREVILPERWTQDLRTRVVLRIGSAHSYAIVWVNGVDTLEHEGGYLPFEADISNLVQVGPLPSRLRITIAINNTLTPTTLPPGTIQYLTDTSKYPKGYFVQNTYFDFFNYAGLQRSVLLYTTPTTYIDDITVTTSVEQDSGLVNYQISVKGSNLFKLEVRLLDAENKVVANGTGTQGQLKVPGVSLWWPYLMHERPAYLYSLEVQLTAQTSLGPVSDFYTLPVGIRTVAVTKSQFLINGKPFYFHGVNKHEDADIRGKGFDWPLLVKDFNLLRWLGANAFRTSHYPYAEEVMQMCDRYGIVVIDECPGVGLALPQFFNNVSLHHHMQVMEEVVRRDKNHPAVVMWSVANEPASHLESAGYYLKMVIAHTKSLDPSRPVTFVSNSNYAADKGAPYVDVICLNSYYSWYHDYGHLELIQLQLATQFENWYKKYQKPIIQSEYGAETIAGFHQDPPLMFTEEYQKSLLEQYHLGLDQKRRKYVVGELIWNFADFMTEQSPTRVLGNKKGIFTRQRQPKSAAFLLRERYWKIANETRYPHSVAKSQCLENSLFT
inactive: [1] -0.053 | [2] -0.043 | [3] 0.135 | [4] -0.072 | [5] -0.041 | [6] -0.058 | [7] -0.072 | [8] -0.003 | [9] 0.055 | [10] 0.066 | [11] 0.06 | [12] -0.099 | [13] 0.056 | [14] -0.097 | [15] 0.099 | [16] -0.075 | [17] 0.069 | [18] 0.044 | [19] -0.029 | [20] -0.088
